The results in this text go back to PubChem BioAssay (NCI).

About 83,000 compounds went through this panel and 20% of them were active in at least one assay; those are over-represented in the sample as a whole.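 Plates (96-well) were seeded with cells, treated with compound at one concentration, and incubated for 48 hours before percent growth was determined.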 Unmarked numbers belong to inactive results. Active and inactive are the calls of the source. Rule for the calls: active = growth percent below 10; inactive = the rest.

Among the test systems are NCI-H23 lung; NCI-H226 lung; NCI-H322M lung; HOP-62 NSCLC; NCI-H460 lung; HOP-92 NSCLC; NCI-H522 lung; A549/ATCC NSCLC; 786-0 renal; COLO 205 colon.
Holding throughout (assay): NCI-60 one-dose screen, 48 h (100 = growth as untreated, 0 = no growth, -100 = all killed)
Holding throughout (conditions): 10 µM unless noted

In the case of `COc1cc(NC(C)CCCN)c2ncccc2c1Sc1ccc(Cl)cc1` (stereo not given), the growth was 86% in the assay with NCI-H23 lung; 76.1% in the assay on NCI-H226 lung; 77% in the assay with NCI-H322M lung; 67.7% with HOP-62 NSCLC; 10.1% in the assay on NCI-H460 lung; 15.2% in the assay on HOP-92 NSCLC. For the same compound, the growth in the assay on NCI-H522 lung was 75.4%; with A549/ATCC NSCLC it was 59.1%; with 786-0 renal, 63.7%; in the assay with COLO 205 colon, -77.4% (active).

Regarding `O=C(CSc1ccc(Cl)cc1)Nc1ccc(-c2nc3ccccc3s2)c(Cl)c1`, the growth in the assay with NCI-H23 lung is 20.9%; in the assay on NCI-H226 lung it was 77.4%; in the assay on NCI-H322M lung it was 87.7%; in the assay on HOP-62 NSCLC it was 75.3%; in the assay on NCI-H460 lung it was 41.5%; with HOP-92 NSCLC, 6.61% (active). In addition, the growth in the assay with NCI-H522 lung was 28.2%; in the assay on A549/ATCC NSCLC, 48.8%; in the assay on 786-0 renal it was 48.9%; with COLO 205 colon, 76.2%.

With `Cc1cc(NC(=O)C2c3ccccc3C(=O)N(CC(C)C)C2c2cccs2)no1` (stereo not given), the growth was 47.6% in the assay on NCI-H23 lung; 103% with NCI-H226 lung; 107% in the assay on NCI-H322M lung; 43.8% with HOP-62 NSCLC; 69.1% in the assay on NCI-H460 lung; -0.868% (active) in the assay with HOP-92 NSCLC. Further, the growth is -66.5% (active) in the assay with NCI-H522 lung, 35.3% with A549/ATCC NSCLC, -32.6% (active) with 786-0 renal and -83.9% (active) in the assay on COLO 205 colon.

Consider `CN1CCN(Cc2ccc(NC(=O)c3cncc(C#Cc4cnc5cccnn45)c3)cc2C(F)(F)F)CC1`, for which the growth is -7.84% (active) with NCI-H23 lung; -3.9% (active) in the assay on NCI-H226 lung; 6.52% (active) with NCI-H322M lung; -6.79% (active) with HOP-62 NSCLC; -12.6% (active) in the assay with NCI-H460 lung; -9.42% (active) in the assay with HOP-92 NSCLC. Besides, the growth in the assay on NCI-H522 lung is -37.1% (active); in the assay with A549/ATCC NSCLC, 4.87% (active); in the assay with 786-0 renal, 6.51% (active); in the assay with COLO 205 colon, -48.1% (active).

Regarding `CCOC(=O)C1=C(C)NC(SCc2nnc(-c3ccc(Cl)cc3)o2)=NC1c1ccc(Br)cc1` (stereo not given), the growth in the assay with NCI-H23 lung is 75.7%; in the assay with NCI-H226 lung, 78.9%; in the assay on NCI-H322M lung, 86.4%; with HOP-62 NSCLC, 86.9%; with NCI-H460 lung it was 80.4%; in the assay on HOP-92 NSCLC it was 57.8%. Moreover, the growth in the assay with NCI-H522 lung is 67.6%; in the assay with A549/ATCC NSCLC, 62.4%; with 786-0 renal, 84.9%; with COLO 205 colon, 77.6%.

For `CCCCCCCCCCCCCC[N+](C)(C)CCCCCCCCCCCCCC`, the growth in the assay on NCI-H23 lung was 70.3%; in the assay with NCI-H226 lung, 72.9%; with NCI-H322M lung, 98.7%; in the assay on HOP-62 NSCLC it was 86.2%; in the assay with NCI-H460 lung it was 74.3%; in the assay on HOP-92 NSCLC, 8.4% (active). Besides, the growth with NCI-H522 lung is 47.3%; with A549/ATCC NSCLC it was 55.3%; in the assay on 786-0 renal, 63.4%; with COLO 205 colon, 66%.

With `NNC(=O)Cc1ccccc1`, the growth in the assay on NCI-H23 lung is 93.2%; in the assay on NCI-H226 lung, 78.2%; with NCI-H322M lung it was 74.2%; in the assay with HOP-62 NSCLC, 92.2%; with NCI-H460 lung, 94.7%; in the assay with HOP-92 NSCLC it was -17.8% (active). The growth was 77.6% in the assay on NCI-H522 lung, 86.3% in the assay on A549/ATCC NSCLC, 92.1% in the assay on 786-0 renal and 112% in the assay on COLO 205 colon.

Consider `c1ccc(C2=Nc3ccccc3SC2)cc1`, for which the growth in the assay with NCI-H23 lung was 93.5%; in the assay with NCI-H226 lung it was 108%; in the assay on NCI-H322M lung, 98.2%; with HOP-62 NSCLC, 113%; in the assay with NCI-H460 lung, 99.3%; with HOP-92 NSCLC, 62.1%. In addition, the growth in the assay on NCI-H522 lung is 99.6%; with A549/ATCC NSCLC, 96.5%; in the assay with 786-0 renal, 117%; with COLO 205 colon, 114%.

Turning to `O=C(Oc1c(Cl)c(Cl)c(Cl)c(Cl)c1Cl)C1CCCN1C(=O)OCc1ccccc1` (stereo not given), the growth in the assay on NCI-H23 lung is 33.5%; with NCI-H226 lung, 68.3%; in the assay with NCI-H322M lung it was 39.9%; in the assay on HOP-62 NSCLC, 60.2%; in the assay on NCI-H460 lung it was 13.2%; with HOP-92 NSCLC, -0.576% (active). The growth is 12.4% in the assay with NCI-H522 lung, 17.2% with A549/ATCC NSCLC, 67.7% in the assay on 786-0 renal and 35.9% in the assay with COLO 205 colon.

`CC1=NC(c2ccc(Cl)cc2)C2=C(N1)/C(=C/c1ccc(Cl)cc1)CCC2` (stereo not given): the growth with NCI-H23 lung was 81.8%; in the assay on NCI-H226 lung, 113%; with NCI-H322M lung, 94.5%; with HOP-62 NSCLC, 106%; in the assay with NCI-H460 lung, 99.4%; in the assay with HOP-92 NSCLC it was 86.4%. In addition, the growth is 98.6% with NCI-H522 lung, 89% with A549/ATCC NSCLC, 92.7% in the assay on 786-0 renal and 99% in the assay on COLO 205 colon.
